Assay [1] in a line: NCI Yeast Anticancer Drug Screen. Data for the rad50 strain (AID 155).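 Note: 0% = growth of vehicle-only cultures of the same strain.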 The settings on record: S. cerevisiae rad50 strain growth inhibition; at 50.0 µM; stronger effect = higher value. Put shortly:
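DNA repair mutant yeast, compound exposure, growth read-out; inhibition is taken relative to vehicle.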

The nature of assay [2]: NCI Yeast Anticancer Drug Screen. Data for the mec2-1 strain (AID 157). As to conditions: S. cerevisiae mec2-1 strain, at 50.0 µM, stronger effect = higher value. The essentials:
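Using mec2-1 yeast: add compound, measure growth, express inhibition versus vehicle-treated cultures.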

Assay [3] can be described thus: NCI Yeast Anticancer Drug Screen. Data for the sgs1 mgt1 strain (AID 161).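 Note: 0% = growth of cultures given vehicle only.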 As to conditions: S. cerevisiae sgs1 mgt1 strain, at 50.0 µM, stronger effect = higher value. The essentials:
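This yeast growth screen uses a strain with defined DNA-repair lesions; compound-treated growth is compared with vehicle-treated growth.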

The nature of assay [4]: NCI Yeast Anticancer Drug Screen. Data for the cln2 rad14 strain (AID 165).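 Note: 0% = growth equal to vehicle treated cultures.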 The settings on record: S. cerevisiae cln2 rad14 strain, at 50.0 µM, stronger effect = higher value. Put shortly: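 Yeast strain cln2 rad14, bearing defects in cell cycle control and DNA repair, serves as the test system; values reflect growth inhibition compared with vehicle.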
The nature of assay [5]: NCI Yeast Anticancer Drug Screen. Data for the bub3 strain (AID 167). The settings on record: S. cerevisiae bub3 mutant strain, at 50.0 µM, stronger effect = higher value. Put shortly: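 In this screen, a yeast mutant lacking normal mitotic checkpoint function is challenged with compound. Relative growth versus vehicle gives the inhibition value.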
Assay [6] in a line: NCI Yeast Anticancer Drug Screen. Data for the mlh1 rad18 strain (AID 175). As to conditions: S. cerevisiae mlh1 rad18 strain growth inhibition; at 50.0 µM; stronger effect = higher value. Put shortly:
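Steps: expose repair-defective yeast to compound; measure growth; express inhibition against vehicle-treated controls.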

This is part of a sample that, as a whole, favours compounds with a hit. Of some 79,000 tested, about 15% had one in any assay. Values without a mark were called inactive. The source made the active and inactive calls. Cut-off read from the data, not from the text of the source: active = growth inhibition above about 70%; inactive = the rest.

`CC(=O)[CH-]C(=O)c1ccccc1.CC(=O)[CH-]C(=O)c1ccccc1.CC12CC3(C)CC(C)(C1)CC([O-])(C2)C3.CC[O-].[Ti+4]`: the growth inhibition in assay [1] was 15.1%; in assay [2], 21.8%; in assay [3], 28.6%; in assay [4] it was 23.8%; in assay [5] it was 8.55%; in assay [6] it was 18%.

Take `COC(=O)CCC(=O)Nc1cc(Cl)c(Cl)cc1Cl`: the growth inhibition in assay [1] is -14.1%; in assay [2] it was 8.15%; in assay [3], 6.55%; in assay [4], 1.15%; in assay [5], 9.3%; in assay [6], -7.4%.

In the case of `C[C@@H](O)c1nc(C(N)=O)cs1`, the growth inhibition in assay [1] was 6.15%; in assay [2] it was 14.2%; in assay [3] it was 15.3%; in assay [4] it was -3.55%; in assay [5] it was 1.35%; in assay [6], 10.1%.

On to `COC(=O)c1cc([N+](=O)[O-])c(Sc2ncnc3nc[nH]c23)c([N+](=O)[O-])c1`, for which the growth inhibition is 53% in assay [1]; 25.6% in assay [2]; 24.4% in assay [3]; 80% (active) in assay [4]; 26.9% in assay [5]; 34.8% in assay [6].

Turning to `CCCCCC(=O)OCC[N+](C)(C)C`, the growth inhibition in assay [1] was -29.8%; in assay [2], -29.9%; in assay [3], -6.95%; in assay [4] it was 4.85%; in assay [5] it was -25.2%; in assay [6] it was -13.2%.

With `CCCCOC(=O)COc1ccc(OC)cc1`, the growth inhibition in assay [1] is -4.5%; in assay [2], -22.1%; in assay [3], -13.3%; in assay [4], -34.6%; in assay [5], 3.45%; in assay [6] it was 6.2%.

For `NC1=C(O)c2cccc3cccc(c23)C1=O`, the growth inhibition in assay [1] was 9.95%; in assay [2], 12.2%; in assay [3], 11.8%; in assay [4], 2.35%; in assay [5] it was 9.45%; in assay [6] it was 16.4%.

Consider `CCOC([O-])=N/C(=N/[n+]1ccc(C)cc1)c1ccccc1`, for which the growth inhibition in assay [1] was 8.35%; in assay [2] it was 5.55%; in assay [3], -3.45%; in assay [4], -16.1%; in assay [5] it was -15.1%; in assay [6] it was -12.5%.

In the case of `CC1OC(OC2C(O)CC(OC3C(O)CC(OC4CCC5(C)C(CCC6C5CCC5(C)C(C7=CC(=O)OC7)CCC65O)C4)OC3C)OC2C)CC(O)C1O` (stereo unspecified), the growth inhibition in assay [1] was 7.6%; in assay [2] it was 2.4%; in assay [3] it was -17.5%; in assay [4] it was 16.8%; in assay [5], 6.65%; in assay [6], 27.2%.

As for `OCCCNc1nc2cc(Br)ccc2c2ccc(Br)cc12`, the growth inhibition is 47.6% in assay [1]; 4.75% in assay [2]; 23.9% in assay [3]; -3.65% in assay [4]; 0.1% in assay [5]; 19.1% in assay [6].

With `CSc1ccc(NC(=O)COc2ccccc2)cc1`, the growth inhibition in assay [1] is 9.75%; in assay [2], 19.1%; in assay [3], 6.05%; in assay [4] it was -3.7%; in assay [5], 39.3%; in assay [6], 21.7%.

On to `O=C(NN1CCCCC1)NN1CCCCC1`, for which the growth inhibition in assay [1] is 5.35%; in assay [2] it was -2.5%; in assay [3], 8.6%; in assay [4], 20.1%; in assay [5] it was 24%; in assay [6] it was 18.2%.

With `O=C(OCc1c(-c2ccccc2)nn(-c2ccccc2)c1COC(=O)Oc1ccccc1)Oc1ccccc1`, the growth inhibition is -2.8% in assay [1]; -14.6% in assay [2]; -11.8% in assay [3]; 17.8% in assay [4]; -11.2% in assay [5]; 10.2% in assay [6].

Take `CN1C(=O)Cn2c(n[nH]c(=O)c2=O)-c2cc(Cl)ccc21`: the growth inhibition in assay [1] is -22.4%; in assay [2], 12.3%; in assay [3], 10.3%; in assay [4] it was -36.5%; in assay [5], 12.9%; in assay [6], 6.2%.

Consider `CC(O)C(O)C(O)CO` (stereo unspecified), for which the growth inhibition in assay [1] was 6.1%; in assay [2], 18.4%; in assay [3] it was -3.85%; in assay [4], 19.8%; in assay [5] it was 24.4%; in assay [6], 8.95%.

Turning to `O=c1[nH]nc(Cc2ccc(Cl)cc2)n1/N=C\CC/C=N\n1c(Cc2ccc(Cl)cc2)n[nH]c1=O`, the growth inhibition was -18.4% in assay [1]; -0.9% in assay [2]; -14.1% in assay [3]; -4.05% in assay [4]; -13.3% in assay [5]; -3% in assay [6].

For the molecule `CCOC(=O)C1=C(c2ccccc2)OC(N)=C(C#N)C1c1ccccc1` (stereo unspecified), the growth inhibition is -16.9% in assay [1]; -8.4% in assay [2]; -17.6% in assay [3]; 7.6% in assay [4]; 25.3% in assay [5]; -4.85% in assay [6].

For `O=c1/c(=C/c2cccc([N+](=O)[O-])c2)sc2nc3ccccc3n12`, the growth inhibition in assay [1] was -9.95%; in assay [2], -12.7%; in assay [3] it was -18.1%; in assay [4], -4.65%; in assay [5], -10.1%; in assay [6] it was -12.7%.

Turning to `NC(=S)N1CC=CCC1`, the growth inhibition is -8.65% in assay [1]; 0.9% in assay [2]; -3.4% in assay [3]; 7.95% in assay [4]; 3.9% in assay [5]; -6.8% in assay [6].

Regarding `CC(=O)CC(=O)N1CCCCCCC1`, the growth inhibition was -34% in assay [1]; -57.5% in assay [2]; -12.4% in assay [3]; -8.4% in assay [4]; -23.2% in assay [5]; -34.2% in assay [6].

`COC=C(C(=O)OC)C(=O)OC`: the growth inhibition is -1.65% in assay [1]; 3.9% in assay [2]; 0.5% in assay [3]; 0.2% in assay [4]; -10.5% in assay [5]; 3.85% in assay [6].
